Screening results deposited in PubChem by several laboratories.
Sampled rows, rich in hits. Any-hit rate of the full collection: about 2%.
Shn3 3UTR inh – inhibitors of Schnurri-3 3'UTR reporter in osteoblasts; Clone20 osteoblast Shn3 3'UTR firefly luciferase, 24 h; inhibition, % at 12.5 µM; 360,000 compounds, 0.52% hits; AID 588674;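 active = mean inhibition of at least 75% with every replicate also reaching 75%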
LGR2 antag – inhibitors of bursicon-induced Drosophila LGR2 receptor cAMP signaling; HEK293 LGR2, CRE-luciferase, bursicon-stimulated, 4 h; inhibition, % at 9.99 µM; 380,000 compounds, 0.35% hits; AID 720647;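 active = drop in luminescence signal, shown as inhibition above about 50% in the replicate tests, limit read from the data, passing the limit was not always enough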;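 note: agonist challenge used bursicon conditioned medium at about half maximal strength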
CF NFkB inh – cystic fibrosis NF-kB activation inhibition; KKLEB NF-kB-GFP reporter, PAF-induced, GFP fluorescence overnight; inhibition, % at 5 µM; 360,000 compounds, 0.86% hits;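 active = at least 50% inhibition at 5 µM, scaled per plate between neutral and stimulator controls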;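 note: PAF is a Pseudomonas aeruginosa culture filtrate used as stimulus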
KKLEB cytotox – counter-screen for CF NF-kB inhibitors: cytotoxicity | KKLEB CF airway cells viability, ATPlite luminescence, overnight; stronger effect = lower value; cells stimulated with P. aeruginosa culture filtrate | activity change (cytotoxicity), % at 5 µM | 360,000 compounds, 0.36% hits | AID 602141;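 active = corrected activity change at or below -50% at 5 µM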
EWS-Fli inh – inhibitors of EWS/Fli oncoprotein transcriptional activity | A673 NR0B1-luciferase reporter, viability-normalised | inhibition, % at 12.6 µM | 350,000 compounds, 0.67% hits;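 active = mean inhibition of at least 50% after viability correction, with every replicate also passing that limit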;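 note: firefly luciferase signal divided by Alamar Blue viability fluorescence both relative to DMSO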
PAX8 inh HTS – lowers PAX8-driven luciferase in RMG-I cells; inhibition, % at 12.6 µM; RMG-I TPO-luciferase reporter, SteadyGlo, 24 h; 360,000 compounds, 1.2% hits;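 active = mean replicate inhibition at least 60% with every replicate also reaching 60%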;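 note: luciferase light reporting Pax8 driven TPO promoter activity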
DNA binding – small molecule DNA binding by fluorescence polarization | shares compounds with EWS-Fli inh | salmon sperm DNA acridine orange fluorescence polarization | AC35, µM (doses to about 68 µM) | 640 compounds, 2% hits;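 active = fitted curve reaches a 35% signal fall AC35 below twice the sample's top valid tested dose, actives reach about 48 µM in these data; inactive = the rest, including activity in the rising direction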;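 note: lower polarization ratio signals compound binding to DNA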
Hits are given with their value; – = inactive; ? = inconclusive; · = no result given; ! = repeats disagree.

SMILES | Shn3 3UTR inh | LGR2 antag | CF NFkB inh | KKLEB cytotox | EWS-Fli inh | PAX8 inh HTS | DNA binding
CN(Cc1ccccc1)Cc1c(O)ccc2ccccc12 | – | – | – | – | – | – | ·
CCN1CCN(/C=N/c2nc3c(s2)CCCC3)CC1 | – | 80.0 | – | – | 57.2 | · | –
O=C(C[C@H]1C=C[C@@H](NC(=O)C2CCC2)[C@H](CO)O1)NCc1ccccc1Cl | · | – | · | · | – | – | ·
CCC(NC(C)C)C(O)c1ccc(O)c(O)c1 (centres undefined) | – | – | – | – | – | – | ·
O=C1C=CC(=O)N1c1ccccn1 | – | – | – | – | – | – | ·
COCC(=O)N(C)C[C@H]1Oc2ncc(C3=CCCC3)cc2C(=O)N([C@@H](C)CO)C[C@@H]1C | · | – | · | · | – | – | ·
C[C@@H]1CN([C@@H](C)CO)C(=O)Cc2cc(N(C)C)ccc2O[C@@H]1CN(C)Cc1ccccc1 | · | – | · | · | 55 | – | –
CN=c1scc(-c2cccs2)n1/N=C/c1ccccc1O | 89.8 | 100.0 | – | -69.3 | 93.4 | 117.9 | –
C[C@@H]1CN([C@H](C)CO)C(=O)c2cc(NC(=O)Cn3cnnn3)ccc2O[C@H]1CN(C)S(=O)(=O)c1ccc(F)cc1 | · | – | · | · | – | · | ·
C[C@H](CO)N1C[C@H](C)[C@@H](CN(C)Cc2ccc3c(c2)OCO3)Oc2ncc(Br)cc2C1=O | · | – | · | · | – | · | ·
CCOc1ccc(/C=C2\CCc3ccccc3C2=O)cc1 | – | ? | – | – | 70 | – | –
CC(C)CC#Cc1ccc([C@@H]2[C@@H](CO)N3CCCCN(S(=O)(=O)c4ccc(F)cc4)C[C@H]23)cc1 | · | – | · | · | 81.9 | 91.4 | –
CCS(=O)(=O)N1Cc2ccccc2CC1C(=O)Nc1nnc(SCc2ccc(C#N)cc2)s1 (centres undefined) | – | – | – | – | 65.9 | – | –
C[C@@H]1CN([C@H](C)CO)C(=O)Cc2cc(N(C)C)ccc2O[C@H]1CN(C)Cc1ccc(Cl)c(Cl)c1 | · | – | · | · | – | – | ·
COc1ccc(NC(=O)Nc2ccc3c(c2)C(=O)N([C@H](C)CO)C[C@@H](C)[C@H](CN(C)C(=O)Nc2ccc4c(c2)OCO4)O3)cc1 | · | – | · | · | – | – | ·
C[C@@H]1CN([C@H](C)CO)C(=O)c2cc(C#CCc3ccccc3)cnc2O[C@@H]1CN(C)Cc1cccc(F)c1 | · | – | · | · | 56 | · | –
COc1ccc(NC(=O)N(C)C[C@H]2Oc3ccc(NC(=O)C4CCCCC4)cc3CC(=O)N([C@H](C)CO)C[C@H]2C)cc1 | · | – | · | · | – | · | ·
CCCN1C(=O)/C(=C/c2ccc(C)s2)SC1=Nc1ccc(OC)cc1 | – | – | – | – | · | · | ·
CNC[C@@H]1Oc2ccc(NS(=O)(=O)c3ccccc3)cc2CC(=O)N([C@@H](C)CO)C[C@H]1C | · | – | · | · | · | – | ·
COC(=O)C[C@@H]1CC[C@@H]2[C@@H](COc3ccc(NC(=O)Nc4ccc(C#N)cc4)cc3C(=O)N2C)O1 | · | – | · | · | 78.1 | – | –
CCN1[C@@H]2c3ccc(C4=CCCC4)c(=O)n3C[C@@H]2[C@@H](CO)[C@@H]1C(=O)NCc1cccc(OC)c1 | · | – | · | · | – | – | ·
C[C@H]1CN([C@@H](C)CO)C(=O)c2cc(NC(=O)C3CCCCC3)ccc2O[C@H]1CN(C)Cc1ccc(C(=O)Nc2ccccc2N)cc1 | · | – | · | · | 52 | · | –
COC(=O)C[C@@H]1CC[C@@H]2[C@H](COc3ccc(NC(=O)c4cc(C)on4)cc3C(=O)N2C)O1 | · | – | · | · | 60 | – | –
